± gives the standard deviation of the averaged measurements.

In test [1] the test system is DLD1. In words: cell viability (CellTiter-Glo) relative to plate median (fraction of plate median); higher = more viable cells. The note with it: 5 µM; treatment time 24 h; reporter: 7TFP. Summed up:
(§1)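 Colorectal cancer cell lines stably carrying lentiviral TCF/Wnt firefly luciferase reporters (7TFP or TCF4/Wnt) were plated in 384-well plates and, 24 h later, given library compounds at a final 5 µM for 24 h. Firefly luciferase or CellTiterGlo luminescence was read on parallel plates with a Tecan F500 reader. Each well's signal was normalised to the plate median in webcellHTS2 (additive, without log transformation). Values are the mean of two independent replicates.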

A further test has as its system HCT116. The description is as above. The note with it: 5 µM; treatment time 24 h; reporter: TCF4/Wnt. The method in brief:
as §1

The test system of test [2] is SW480. The description is as above. The note with it: 5 µM; treatment time 24 h; reporter: 7TFP. The method in brief: as §1
Test [3] concerns DLD1. In words: TCF/Wnt firefly luciferase reporter signal relative to plate median (fraction of plate median); higher = higher Wnt reporter signal. The note with it: 5 µM; treatment time 24 h; reporter: 7TFP. Summed up:
as §1
In general terms: In a reporter assay the amount or activity of a reporter protein is the signal.

Test [4] deals with SW480. Described as above. The note with it: 5 µM; treatment time 24 h; reporter: 7TFP. The method in brief: as §1

For `CC[C@H](CC[C@@H](C)[C@H]1CC[C@H]2[C@@H]3CC=C4C[C@@H](O)CC[C@]4(C)[C@H]3CC[C@]12C)C(C)C` [beta-SITOSTEROL], the cell viability was 1.07 ± 0.13 with DLD1 [1], 1.03 ± 0.035 in the test on HCT116 and 1.13 ± 0.014 with SW480 [2]. Also, the “TCF/Wnt firefly luciferase reporter signal” value with DLD1 [3] is 0.872 ± 0.0028; in the test with SW480 [4], 1.02 ± 0.035.

On to `COC(=O)C1=C(C)NC(C)=C(C(=O)OCCN(C)Cc2ccccc2)C1c1cccc([N+](=O)[O-])c1` (stereo not given), for which the values for the cell viability with DLD1 [1], in the test with HCT116 and in the test with SW480 [2] were 0.914 ± 0.074, 1.02 ± 0.1 and 0.98 ± 0.042, respectively. The “TCF/Wnt firefly luciferase reporter signal” value came to 0.941 ± 0.13 in the test on DLD1 [3] and 0.951 ± 0.065 with SW480 [4].

On to `CC=CC1=C(C(=O)O)N2C(=O)[C@@H](NC(=O)[C@H](N)c3ccc(O)cc3)[C@H]2SC1`, for which the cell viability amounted to 0.992 ± 0.012 in the test on DLD1 [1], 1.03 ± 0.06 in the test on HCT116 and 0.983 ± 0.039 in the test with SW480 [2]. The results for the “TCF/Wnt firefly luciferase reporter signal” value in the test on DLD1 [3] and in the test on SW480 [4] were 1.09 ± 0.099 and 1.17 ± 0.064, respectively.

As for `Fc1ccc([C@@H]2CCNC[C@H]2COc2ccc3c(c2)OCO3)cc1`, the cell viability in the test on DLD1 [1] came to 0.977 ± 0.021; with HCT116, 1.02 ± 0.12; with SW480 [2], 1.02 ± 0.021. Moreover, the “TCF/Wnt firefly luciferase reporter signal” value in the test on DLD1 [3] is 1.1 ± 0.085; in the test on SW480 [4], 1.13 ± 0.042.

`CC1(C)C(O[C@@H]2OC[C@@H](O)[C@H](O)[C@H]2O)CC[C@]23CC24CC[C@]2(C)[C@@H]([C@@]5(C)CC[C@@H](C(C)(C)O)O5)[C@H](O)C[C@@]2(C)C4C[C@@H](O[C@@H]2O[C@H](CO)[C@@H](O)[C@H](O)[C@H]2O)C13` (stereo not given in full): the cell viability is 0.987 ± 0.033 with DLD1 [1], 0.961 ± 0.016 in the test with HCT116 and 0.9815 ± 0.0064 with SW480 [2]. Further, the figures for the “TCF/Wnt firefly luciferase reporter signal” value with DLD1 [3] and with SW480 [4] were 1 ± 0.011 and 1.075 ± 0.0071, respectively.

In the case of `CC(=O)OC[C@@]1(O)C[C@@]23CC[C@@H]4c5ccoc5CC[C@@]4(C)[C@@H]2CC[C@@H]1C3`, the cell viability is 1.02 ± 0.028 with DLD1 [1], 1.05 ± 0.042 with HCT116 and 1.02 with SW480 [2]. For the same molecule, the results for the “TCF/Wnt firefly luciferase reporter signal” value in the test with DLD1 [3] and with SW480 [4] were 1.08 ± 0.16 and 1.16 ± 0.057, respectively.

On to `C[C@@H]1C/C=C/C=C/C=C/C=C/[C@H](O[C@@H]2O[C@H](C)[C@@H](O)[C@H](N)[C@@H]2O)C[C@@H]2O[C@](O)(C[C@@H](O)C[C@H]3O[C@@H]3/C=C/C(=O)O1)C[C@H](O)[C@H]2C(=O)O`, for which the cell viability in the test with DLD1 [1] is 1.03 ± 0.08; with HCT116 it was 0.915 ± 0.13; with SW480 [2] it was 0.987 ± 0.019. The “TCF/Wnt firefly luciferase reporter signal” value is 0.921 ± 0.033 with DLD1 [3] and 0.962 ± 0.028 in the test with SW480 [4].

As for `O=C(O)c1cc2ccccc2[nH]1`, the values for the cell viability with DLD1 [1], with HCT116 and with SW480 [2] were 0.968 ± 0.011, 0.994 ± 0.08 and 1.04 ± 0.028, respectively. For the same molecule, the “TCF/Wnt firefly luciferase reporter signal” value was 1.12 in the test on DLD1 [3] and 1.08 ± 0.021 with SW480 [4].

For the molecule `N=c1ccn2c(n1)O[C@H]1[C@H](O)[C@@H](CO)O[C@H]12`, the cell viability turned out to be 1.16 ± 0.078 with DLD1 [1], 0.942 ± 0.034 in the test with HCT116 and 1.15 ± 0.028 with SW480 [2]. The “TCF/Wnt firefly luciferase reporter signal” value in the test with DLD1 [3] stood at 1.08 ± 0.11; in the test with SW480 [4], 1.1.

Consider `O=C(Cn1ccnc1[N+](=O)[O-])NCCO`, for which the cell viability in the test on DLD1 [1] worked out at 0.992 ± 0.04; with HCT116 it was 0.989 ± 0.1; with SW480 [2] it was 0.9935 ± 0.0092. For the same molecule, the “TCF/Wnt firefly luciferase reporter signal” value with DLD1 [3] is 1.09 ± 0.17; with SW480 [4] it was 1.02 ± 0.038.

In the case of `CCCCOc1ccc(C(=O)CCN2CCCCC2)cc1`, the values for the cell viability in the test on DLD1 [1], in the test on HCT116 and in the test on SW480 [2] were 0.832 ± 0.12, 0.87 ± 0.033 and 0.931 ± 0.045, respectively. Moreover, the “TCF/Wnt firefly luciferase reporter signal” value in the test with DLD1 [3] is 1.09 ± 0.23; in the test on SW480 [4] it was 1.17 ± 0.092.

With `Oc1c(Cl)cc(Cl)c(Cl)c1Cc1c(O)c(Cl)cc(Cl)c1Cl`, the cell viability with DLD1 [1] was determined as 0.934 ± 0.021; in the test with HCT116 it was 1.03 ± 0.1; with SW480 [2], 1.02 ± 0.028. Besides, the “TCF/Wnt firefly luciferase reporter signal” value in the test with DLD1 [3] worked out at 1.34 ± 0.18; in the test with SW480 [4] it was 1.15 ± 0.021.

For `NC[C@H]1O[C@H](O[C@H]2[C@H](O)[C@@H](O[C@H]3O[C@H](CO)[C@@H](O)[C@H](N)[C@H]3O)[C@H](N)C[C@@H]2N)[C@H](N)C[C@@H]1O`, the results for the cell viability in the test on DLD1 [1], in the test with HCT116 and in the test on SW480 [2] were 0.854 ± 0.012, 0.922 ± 0.073 and 0.998 ± 0.06, respectively. Also, the “TCF/Wnt firefly luciferase reporter signal” value worked out at 0.992 ± 0.0042 in the test on DLD1 [3] and 1.05 ± 0.076 with SW480 [4].

As for `COC1=CC(=O)C(C(=O)c2ccccc2)=CC1=O`, the cell viability was 0.965 ± 0.015 in the test on DLD1 [1], 0.991 ± 0.028 with HCT116 and 0.975 ± 0.028 in the test with SW480 [2]. Besides, the “TCF/Wnt firefly luciferase reporter signal” value with DLD1 [3] amounted to 1.03 ± 0.09; in the test with SW480 [4] it was 1.04 ± 0.063.

Regarding `COc1ccc(NS(=O)(=O)c2ccc(N)cc2)nn1`, the cell viability in the test with DLD1 [1] was 0.99 ± 0.057; in the test on HCT116, 1.09 ± 0.042; in the test on SW480 [2], 1.02 ± 0.032. In addition, the “TCF/Wnt firefly luciferase reporter signal” value in the test on DLD1 [3] amounted to 1.12 ± 0.19; in the test on SW480 [4], 0.914 ± 0.14.

The record behind these values is the supplement of paper PMC6522484.
